Reference: PubChem BioAssay (NCI)
Compounds without any hit were thinned out: in the full panel of roughly 83,000, 20% have a hit.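 96-well plates, one dose, 48 hours. Percent growth reported; active if below 10.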 Unmarked numbers belong to inactive results. Activity calls are given as the source filed them.

tested on: COLO 205 colon; assay: NCI-60 one-dose screen, 48 h (100 = growth as untreated, 0 = no growth, -100 = all killed); conditions: 10 µM unless noted

Row | SMILES | growth
1 | CC/C(=C(\c1ccc(Cl)cc1)c1ccc(OCCN2CCCCC2)cc1)c1ccc(O)cc1 | -73.5% (active)
2 | CCOC(=O)c1[nH]cc2c1CCc1sc(Nc3ccccn3)nc1-2 | 93.7%
3 | COc1cc(-c2ccc(-c3ccc(C(=N)N)cc3)s2)cc(OC)c1OC | -41.8% (active)
4 | CN(C)c1ccc([C@@H](C(=O)Nc2cccc([N+](=O)[O-])c2)N(C(=O)c2cc3ccccc3[nH]2)c2cccc([N+](=O)[O-])c2)cc1 | 102%
5 | Cc1cccc(NC(=O)N/C(N)=N/c2nc3ccccc3s2)c1 | 16.9%
6 | CN(C)c1ccc(/C=N\NC(=O)c2ccc3nc(-c4ccc(Cl)cc4)[nH]c3c2)cc1 | 41.3%
7 | C=C1SC(=Nc2ccccc2Cl)N(C(=O)c2sc3ccccc3c2Cl)C1(C)C | -43.8% (active)
8 | CC[C@@H](C(=O)[C@@H](C)[C@@H](O)[C@H](C)[C@@H]1O[C@@H]([C@@H](CC)C(=O)ONC(=O)c2ccccc2O)CC[C@@H]1C)C1O[C@]2(C=CC(=O)[C@]3(CC[C@@](C)([C@H]4CC[C@](O)(CC)[C@H](C)O4)O3)O2)[C@H](C)C[C@@H]1C (stereo not given in full) | 11.6%
9 | Cc1ccc(NC(=O)c2cc3ccccc3cc2O)c(C)c1 | 78.5%
10 | CCN(CC)CCOc1ccc2c(-c3ccccc3)c(-c3ccc(OC)cc3)c(=O)oc2c1 | -38.8% (active)
11 | CCOC(=O)C1=C(CC(O)c2ccc(OC)cc2OC)NC(=O)NC1c1ccccc1 (stereo not given) | 126%
12 | COc1nc(/C=C\Nc2ccc3c(c2)OCCOCCOCCOCCO3)nc(OC)n1 | 109%
13 | Cc1c(O)cc(-c2cnc(N/N=C/c3ccccc3)s2)c(O)c1C | 111%
14 | CCCCO[C@@H]1C=C2[C@H]3CC(C)(C)C(=O)C[C@]3(C(=O)O[C@@H]3O[C@H](CO[C@@H]4O[C@H](CO)[C@@H](OC5OC(C)C(O)C(O)C5O)[C@H](O)[C@H]4O)[C@@H](O)[C@H](O)[C@H]3O)CC[C@@]2(C)[C@]2(C)CC[C@H]3C(C)(C)C(=O)CC[C@]3(C)[C@@H]12 (stereo not given in full) | 97.2%
15 | O=CN1N=C(c2cccc(Nc3ccnc4cc(Cl)ccc34)c2)CC1c1ccc(Cl)cc1 (stereo not given) | -9.28% (active)
16 | CCCCCCCCn1ccc2cc(NC(=O)CN3CCN(c4cc(C)nc(Cl)n4)CC3)ccc21 | 106%
17 | O=C1Nc2ccccc2/C1=N/N1C(=O)CN(CCCl)C1=O | 112%
18 | CCOc1ccc(/C=C/C(=O)c2cccc(OCCCOc3cccc(C(=O)/C=C/c4ccc(OCC)cc4)c3)c2)cc1 | 116%
19 | C=C1C(=O)O[C@H]2[C@H]1CC/C(COC(=O)NCc1ccc(Cn3c(=O)sn(-c4ccc(I)cc4)c3=O)cc1)=C\CC[C@@]1(C)O[C@@H]21 | 36.9%
20 | O=C1/C(=C/c2c[nH]c(=O)[nH]c2=O)SC(=S)N1Cc1ccccc1 | 88.2%

Row | SMILES | growth
21 | Nc1nc(N(Cc2ccccc2)c2ccccc2)c2cn[nH]c2n1 | 58.8%
22 | CC(C)NS(=O)(=O)/N=C1\NC(=O)NC1=C(Cl)Cl | 113%
23 | COc1cc2c(cc1OCCCN1CCN(C(=S)SCCC(C#N)(c3ccccc3)c3ccccc3)CC1)N=C[C@@H]1CCCN1C2=O | -69.5% (active)
24 | O=c1cc(CP(=O)(O)O)c2cc(O)c(-c3ccccc3)cc2o1 | 108%
25 | O=S(=O)(Nc1ccc2ccccc2c1)c1ccc(-c2cnc(C3CC3)o2)cc1 | 1.46% (active)
26 | N=C(N)c1ccc(OCCSCCOc2ccc(C(=N)N)cc2)cc1 | 79.5%
27 | Fc1ccc(/C=C/[C@@H]2C[C@@H](F)CCO2)cc1 | 102%
28 | COC(=O)[C@@]12CC=C(C)[C@]3(C[C@H](c4ccoc4)OC3=O)[C@H]1C=C[C@@H](O)[C@@]2(O)C(=O)OC | 110%
29 | O=c1oc2c(cc1-c1ccccc1)c(=O)[nH]c1ccccc12 | 107%
30 | COc1ccc(C/C(C)=C(\c2ccc(O)cc2)c2ccc(OCCN3CCCCC3)cc2)cc1 | 89.4%
31 | CNC(=O)c1cc(Oc2ccc3c(c2)sc2nc(-c4ccc(NC(=O)[C@@H](NC(=O)OC)C(C)C)cc4)cn23)ccn1 | 63.9%
32 | Nc1[nH]nc2nc(-c3ccccc3)n3c4ccccc4nc3c12 | 112%
33 | N#Cc1ccccc1-c1ccc(CN2C(=O)S/C(=C\c3ccc(Br)cc3)C2=O)cc1 | 111%
34 | C=C1CC[C@@H]2C(C)(C)[C@H](O)CC[C@@]2(C)[C@@H]1COc1ccc2ccc(=O)oc2c1 | 68.7%
35 | COc1cc2ncnc(Nc3ccc(S(=O)(=O)Nc4nccs4)cc3)c2cc1OCCCN1CCCC1 | 113%
36 | Cc1cc(O)c(=O)cc2c1C[C@H]1CC(C)(C)/C=C/C[C@]3(C)Oc4cc(=O)c(O)cc(C)c4C[C@H]3C[C@H](O)[C@@]1(C)O2 | -14.7% (active)
37 | COc1ccc2[nH]cc(-c3nonc3-c3c[nH]c4ccc(Br)cc34)c2c1 | 32.1%
38 | COc1cc2c(c(OC)c1OC)C(=O)CC(c1cccc(C(=O)Nc3ccccc3Br)c1)O2 (stereo not given) | 95.4%
39 | NS(=O)(=O)c1ccc(C(=O)N=Nc2c(O)[nH]c3ccc(Cl)cc23)cc1 | 120%
40 | CCCN(CCSSCCNc1nc(N(C)O)nc(N(C)O)n1)c1nc(N(C)O)nc(N(C)O)n1 | 24.2%
